# Results taken from PubChem BioAssay AID652105 (National Center for Advancing Translational Sciences (NCATS), 2013).
# Among all 330,000 compounds or so, about 4,100 (1.2%) were called active. Roughly 2% stayed inconclusive and do not appear here. How the source made its calls: active means max response of -50% or lower; inconclusive means between -30% and -50%; inactive means -30% or higher. This excerpt belongs to a sample that is enriched for actives.
# Target: Phosphatidylinositol 5-phosphate 4-kinase type-2 alpha (Homo sapiens) (UniProt P48426)
# Experiment: qHTS for Inhibitors of phosphatidylinositol 5-phosphate 4-kinase (PI5P4K); further: value at the top dose of about 77 µM
# Details: PI5P4Kalpha enzyme, ADP-Glo luminescence, 60 min; hits give low values
# Text: In addition to finding PI5P, we discovered the type II phosphatidylinositol 5-phosphate 4-kinase (PI5P4K) family (alpha, beta, gamma isoforms) that catalyze the conversion of PI5P to PI(4,5)P2. Alternatively, PI(4,5)P2 can also be synthesized through phosphatidylinositol-4-phosphate (PI4P) by the type I phosphatidylinositol 4-phosphate 5-kinases (PI4P5K). These PI5P4K enzymes therefore represent one way by which cells can regulate endogenous PI5P levels and play important roles in insulin signaling and in stress responses.
# This proposal aims to identify and optimize specific modulators of human PI5P4K, phosphatidylinositol-5-phosphate 4-kinase (Type II PIPK), a family of kinases that regulate AKT signaling and tumor cell growth. In this project we aim to identify inhibitors of human PI5P4K using a quantitative high-throughput screening approach against the MLSMR containing ~400,000 small molecules.
# NIH Chemical Genomics Center [NCGC]
# NIH Molecular Libraries Probe Centers Network [MLPCN]
# Assay Submitter (PI): Atsuo Sasaki, Beth Israel Deaconess Medical Center
# 2 microL of PI5P4Kalpha/substrate buffer (columns 1-2, 5-48) are dispensed into Greiner white solid bottom 1536-well assay plates; column 3 receives only PI5P4Kalpha buffer as 0x substrate controls; column 4 receives only substrate buffer as 0x PI5P4Kalpha controls. Final assay buffer consists of 0.038 M HEPES pH 7.4, 0.28 mM EGTA, 0.1% CHAPS, and 5% DMSO (final concentration). Compounds are then transferred via Kalypsys pin tool equipped with 1536-pin array (10 nL slotted pins, V&P Scientific, San Diego, CA). Following addition of compound, 1 microL of ATP (5 microM final concentration, all columns) is added to initiate the reaction. ATP is diluted in an assay buffer consisting of 0.02 M HEPES pH 7.4, 60 mM MgCl2, 15 microM ATP, and 0.1% CHAPS. The plates are then incubated at room temperature for 60 minutes. ADP-Glo reagent 1 is added (2 microL) and plates incubated for 45 minutes, before ADP-Glo reagent 2 (4 microL) is added and plates incubated for 30 minutes. They are then transferred to a ViewLux high-throughput CCD imager (PerkinElmer) wherein single end-point measurements of luminescence are acquired using a clear filter.
# On the % scale 0 is the no-effect control and ±100 the full control effect.
# Chain of Phosphatidylinositol 5-phosphate 4-kinase type-2 alpha (Homo sapiens) (P48426 whole entry, looked up): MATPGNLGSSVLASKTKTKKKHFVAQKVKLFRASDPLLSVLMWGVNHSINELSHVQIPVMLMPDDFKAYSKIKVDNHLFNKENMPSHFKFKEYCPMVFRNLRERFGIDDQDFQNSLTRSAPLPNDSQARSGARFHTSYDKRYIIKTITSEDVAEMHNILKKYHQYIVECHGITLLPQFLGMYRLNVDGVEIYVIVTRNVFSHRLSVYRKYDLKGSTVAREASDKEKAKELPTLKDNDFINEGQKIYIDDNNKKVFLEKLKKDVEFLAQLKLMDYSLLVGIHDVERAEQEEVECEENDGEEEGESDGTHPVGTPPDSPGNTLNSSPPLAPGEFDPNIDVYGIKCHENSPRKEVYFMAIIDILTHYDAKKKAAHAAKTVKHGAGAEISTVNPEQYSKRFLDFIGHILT
row,Compound,max response
1,O=C(c1ncn2c1c(=O)[nH]c1ccccc12)N1CCc2ccccc2C1,-1.33% (inactive)
2,COc1ccccc1-c1cc(NC(C)=O)c2ncc(-c3ccc(F)cc3)n2c1,-5.85% (inactive)
3,COc1c(C)cc(C(O)c2ncc(-c3cccc(C(F)(F)F)c3)[nH]2)cc1C (configuration not stated),-7.49% (inactive)
4,CC1(C)OC(=O)C2=C(C[C@@H](C3CC3)O[C@H]2c2ccc(Cl)cc2)O1,8.12% (inactive)
5,CCCCCn1nnnc1C1c2ccccc2C(=O)N1Cc1ccco1 (configuration not stated),-0.242% (inactive)
6,O=C(N/N=C\c1cc(Br)c(Br)o1)C1COc2ccccc2O1 (configuration not stated),1.1% (inactive)
7,CC(=O)Nc1cccc(-c2cc(NC=O)c3ncc(-c4ccc(F)c(Cl)c4)n3c2)c1,-70.3% (active)
8,CCCCn1nnnc1C(c1cccc(OC)c1OC)N1CCN(C/C=C/c2ccccc2)CC1 (configuration not stated),0.353% (inactive)
9,Cc1cccc(-c2cnc(C(O)c3cc(C)cc(C)c3)[nH]2)c1 (configuration not stated),0.164% (inactive)
10,O=c1[nH]c(/C=C/c2cccc(Br)c2)nc2ccccc12,-0.363% (inactive)
11,C/C(=N\NC(=O)c1ccc(NS(=O)(=O)c2cccs2)cc1)c1ccc2ccccc2c1,-63% (active)
12,Cc1cc(O)c(Sc2ccccc2)c(=O)o1,5.88% (inactive)
13,CC(=O)N1c2ccc(S(=O)(=O)NCCC(=O)N(C)C3CCCCC3)cc2CC1C (configuration not stated),-54.5% (active)
14,CN1OC[C@@H]2CN(C(=O)c3cccc4ccccc34)[C@H](c3ccc(N4CCCCC4)cc3)C[C@@H]21,-0.774% (inactive)
15,COc1ccc(C2OC(CCc3ccccc3)Cc3[nH]c(=S)[nH]c(=O)c32)cc1 (configuration not stated),-4.14% (inactive)
16,C=C1c2c(Cl)ccc(O)c2C(O)=C2C(=O)[C@]3(O)C(O)=C(C(N)=O)C(=O)[C@@H](N(C)C)[C@@H]3[C@@H](O)C12 (some centres not stated),-76.5% (active)
17,N#Cc1c(N2CCCCC2)nc(N)c2c(N)nc(SCC(=O)O)cc12,-86.9% (active)
18,Cc1ccnc(-n2sc3ccccc3c2=O)n1,-98.6% (active)
19,CCCNC(=O)c1cc(C2CCCCN2S(=O)(=O)c2ccc(C#N)cc2)on1 (configuration not stated),7.08% (inactive)
20,O=C(CSc1nnnn1C1CCCC1)N1CCCCC1,1.79% (inactive)
21,Cc1ccc(-c2c(N)nc3ncccn23)cc1,0.002% (inactive)
22,CCCc1[nH]nc2c1C(c1ccc(OC)c(Cn3nc(C)c(Br)c3C)c1)C(C#N)=C(N)O2 (configuration not stated),-0.298% (inactive)
23,COc1ccc(C(O)c2nc(-c3ccc4c(c3)OCO4)cs2)cc1 (configuration not stated),-1.53% (inactive)

row,Compound,max response
1,COc1cccc(CNS(=O)(=O)c2ccc3c(c2)CC(C)N3C(C)=O)c1 (configuration not stated),-2.98% (inactive)
2,Nc1ccc2nc3c(=O)[nH]c(=S)[nH]c3nc2c1,-105% (active)
3,CC1(OC(=O)C2CCCC2)C(=O)C=C2C=C(c3ccc(C#N)cc3)OC=C2C1=O (configuration not stated),-76.4% (active)
4,Cc1ccc(N2NC(=O)/C(=C/C=C/c3ccco3)C2=O)cc1C,-13.7% (inactive)
5,COc1ccc(-c2cc(=O)c3c(O)cc(O[C@@H]4O[C@H](CO[C@@H]5O[C@@H](C)[C@H](O)[C@@H](O)[C@H]5O)[C@@H](O)[C@H](O)[C@H]4O)cc3o2)cc1O,0.0751% (inactive)
6,C[N+](C)(CCCCCC[N+](C)(C)CCCN1C(=O)c2cccc3cccc(c23)C1=O)CCCN1C(=O)c2cccc3cccc(c23)C1=O,-72.8% (active)
7,C[C@H]1Cn2cnc(C(=O)N[C@H](C)c3ccccc3)c2C(=O)N1,-2.59% (inactive)
8,COCc1cccc(-c2csc(C(O)c3ccc(F)cc3)n2)c1 (configuration not stated),0.323% (inactive)
9,CCCCCNC(=O)C1C(=O)Nc2ccccc2C(=O)N1C(C)(C)C (configuration not stated),-7.39% (inactive)
10,C#CCN(C[C@@H]1[C@@H](OC(=O)NC2CC2)[C@@H](OC(=O)NC2CC2)Cn2c(=O)ccc(=O)n21)S(=O)(=O)c1ccc(C)cc1,-1.14% (inactive)
11,O=C(NC1CCCC1)C1c2ccccc2OCC(=O)N1Cc1ccccc1 (configuration not stated),-0.138% (inactive)
12,CCS(=O)(=O)C1=NSC2=NC(=O)/C(=C\c3cc(C)n(-c4cccc(OC)c4)c3C)C(=N)N21,-20.4% (inactive)
13,O=C(NNC(=O)c1cc2c(s1)CCCC2)c1ccccc1,0.43% (inactive)
14,Cc1cccc(C)c1NC(=O)C(c1cccc2ccccc12)n1c(=O)c(-c2ccco2)nc2ccccc21 (configuration not stated),-75.2% (active)
15,Cc1ccc(C(=O)Nc2ccc3c(c2)OCO3)cc1S(=O)(=O)N1CCCCC1,0.934% (inactive)
16,CC(C)C[C@H]1CN([C@@H](Cc2ccccc2)CN2CCC[C@@H]2CN2C(=O)C(=O)NC[C@@H]2Cc2ccc(O)cc2)C(=O)C(=O)N1CCc1ccccc1,-1.65% (inactive)
17,CCCc1[nH]nc2c1C(c1ccc(Br)s1)C(C#N)=C(N)O2 (configuration not stated),-24.7% (inactive)
18,Cc1c(C(=O)NCc2ccc(C#N)cc2)sc(=O)n1Cc1ccc(C(=O)N(C)C)cc1,-1.71% (inactive)
19,CCCCNC(=O)C[C@@H]1C[C@@]2(C(=O)OCC)CCC=C2N(Cc2cccc3ccccc23)C1=O,3.26% (inactive)
20,CC1=C(C(=O)N(C(C)C)C(C)C)CC(CC(=O)NCCCCc2ccccc2)C(=O)N1CCC1=CCCCC1 (configuration not stated),-0.015% (inactive)
21,NS(=O)(=O)c1ccc(-c2ccc(/C=C3\SC(=O)NC3=O)o2)cc1,-52.9% (active)
22,O=C(N/N=C/c1ccco1)c1csc2c1CCCC2,-21.6% (inactive)
23,CS(=O)(=O)c1ccc2c(c1)SC1=NC(=O)/C(=C/c3ccco3)C(=N)N12,-79.5% (active)

row,Compound,max response
1,Cc1ccc(Cc2c(-c3ccco3)nc3ccc(Cl)cn23)cc1,-53.8% (active)
2,CC(=O)N1Cc2cc(C(=O)NCc3cccc(F)c3)nc(-c3cccc(C4=CCCC4)c3)c2[C@H]1CCO,-1.08% (inactive)
3,COc1cc(/C=N/O)cc(Br)c1OCc1cccc(Cl)c1,39.6% (inactive)
4,O=[N+]([O-])c1ccc(N2CCSCC2)cc1O,-3.3% (inactive)
5,O=[N+]([O-])c1ccc(C=NN=Cc2ccc([N+](=O)[O-])cc2)cc1,-4.59% (inactive)
6,COc1cccc2c1C(=O)c1c(O)c3c(c(O)c1C2=O)CC(O)(C(C)=NNC(=O)c1ccc(Cl)c(Cl)c1)CC3OC1CC(N)C(O)C(C)O1 (configuration not stated),-61.1% (active)
7,Cc1cc(NC(=O)Nc2ccccc2[N+](=O)[O-])no1,-55.9% (active)
8,Cc1csc(NC(=O)Nc2ccccc2[N+](=O)[O-])n1,3.76% (inactive)
9,COc1ccccc1CNC(=O)c1cc(-c2cc(Cl)ccc2C)n[nH]1,-0.482% (inactive)
10,CC(C)c1ccc(Nc2nnc(SCC(=O)c3nnc(-c4ccccc4)o3)s2)cc1,-79.1% (active)
11,OC[C@@H]1CN(Cc2ccc3c(c2)OCO3)C[C@H](n2cnc3c(NCc4ccco4)ncnc32)O1,-4.15% (inactive)
12,Cc1nn(C)cc1/C=C1\CCC/C(=C\c2cn(C)nc2C)C1=O,-2.16% (inactive)
13,COCCCNC(=O)c1ccc(-c2c(C)noc2C)c2ccoc12,-2.64% (inactive)
14,O=C(COC(=O)Cc1ccc(Cl)cc1Cl)NCc1ccco1,0.392% (inactive)
15,COCCCNC(=O)c1cccc2c(-c3ccc(O)c(OC)c3)coc12,4.94% (inactive)
16,CC(C)N(C(=O)CSc1nnc(NC2CC2)s1)c1ccccc1,2.4% (inactive)
17,CCOC(=O)[C@]12CCCC=C1N(CCC1=CCCCC1)C(=O)[C@H](CC(=O)N1CCSCC1)C2,-1.78% (inactive)
18,COc1ccccc1CNc1nc(Nc2ccccc2Cl)c2sccc2n1,-3.83% (inactive)
19,CCOC(=O)[C@]12CCCC=C1N(Cc1ccc3c(c1)OCO3)C(=O)[C@H](CC(=O)NCc1cccs1)C2,3.13% (inactive)
20,O=C(CCCCCN1C(=O)c2cccc3cccc(c23)C1=O)NCc1ccco1,0.75% (inactive)
21,FC(F)(F)c1cccc(-c2nc3ccccc3n2C(c2ccccc2)c2nc3ccccc3[nH]2)c1 (configuration not stated),-4.13% (inactive)
22,O=c1[nH]n2c(-c3ccccc3)nc(O)c2c2ccccc12,-2.92% (inactive)
23,Cc1ccc(-c2ccc(CN3C(C)C(=O)N(Cc4cn(CCC5OCCCO5)nn4)CCS3(=O)=O)cc2)cc1 (configuration not stated),-1.32% (inactive)

row,Compound,max response
1,CC(C)NC(=O)N1Cc2cc(C(=O)NCC(F)(F)F)nc(-c3cccc(-c4cc5ccccc5o4)c3)c2[C@@H]1CCO,10.9% (inactive)
2,C[N+](C)(C)CCOP(=O)([O-])OC[C@H](O)CO,-87.3% (active)
3,CCOC(=O)c1ccc(COC(=O)c2cc(=O)[nH]c3ccccc23)o1,0.0752% (inactive)
4,C[C@H]1CN([C@@H](C)CO)C(=O)c2cc(C3=CCCCC3)cnc2O[C@@H]1CN(C)C(=O)Cc1ccccc1,-2.83% (inactive)
5,Cc1ccccc1-c1nc(NC(C)C)nc2cc(-c3ccccc3)sc12,8.32% (inactive)
6,Cc1ccc(Cc2c(-c3ccccc3)nc3ccc(Cl)cn23)cc1,3.67% (inactive)
7,O=C1c2ccccc2-c2ccccc2NC1O (configuration not stated),-1.89% (inactive)
8,CC(=O)N(C1=C(Cl)C(=O)c2ccccc2C1=O)c1ccc(C(=O)O)cc1,-81.9% (active)
9,COCCN1C=C2C(=O)C(C)(OC(=O)C3CCCC3)C(=O)C=C2C=C1c1ccsc1 (configuration not stated),-2.59% (inactive)
10,COc1cccc(CNC(=O)CN2C(=O)NC(Cc3ccccc3)(c3ccccc3)C2=O)c1 (configuration not stated),-83.2% (active)
11,CC(=O)OC[C@@H]1CN(Cc2ccccc2)C[C@H](n2cnc3c(NCc4ccco4)ncnc32)O1,-7.06% (inactive)
12,CCCCCCCCN1C(=O)[C@H](CC(=O)NCc2cccc3ccccc23)C[C@@]2(C(=O)OC)CCCCC=C12,22.3% (inactive)
13,O=C(/C=C/c1ccc(F)cc1)NCCNC(=O)/C=C/c1ccc(F)cc1,3.31% (inactive)
14,CCOC(=O)[C@]12CCCC=C1N(CCC1=CCCCC1)C(=O)[C@H](CC(=O)NCCCCc1ccccc1)C2,0.467% (inactive)
15,O=C(Nc1ccc(F)cc1)C(CCc1ccccc1)N1CCN(CC(=O)N2CCCC2)CC1 (configuration not stated),-9.87% (inactive)
16,O=C(Nc1ccc2c(c1)OCCO2)C1c2ccccc2OCC(=O)N1Cc1ccccn1 (configuration not stated),6.39% (inactive)
17,O=C1OCCOC2CCCc3oc(-c4ccccc4)c1c32 (configuration not stated),-3.14% (inactive)
18,CCSc1nc(C)c(CCOc2cccc(C)c2)c(=O)[nH]1,0.672% (inactive)
19,O=C(O)c1ccccc1N=N/C(=N/Nc1cc(S(=O)(=O)O)ccc1O)c1ccccc1,-101% (active)
20,CCCNC(=O)C1(C)CCN(Cc2ccc(Cl)c(Cl)c2)C1 (configuration not stated),6.81% (inactive)
21,CCCOc1ccc(F)cc1-c1cc(C(=O)Nc2ccc(F)cc2)[nH]n1,0.345% (inactive)
22,COc1ccc(/C=C(\C#N)C(=O)OCC(=O)N(C)C2CCS(=O)(=O)C2)cc1 (configuration not stated),4.63% (inactive)
23,COc1cc(/C=C2/C(=O)NN(c3cccc(Cl)c3)C2=O)cc(Br)c1O,-54.1% (active)
